# Data taken from paper PMC7862700, “An all-to-all approach to the identification of sequence-specific readers for epigenetic DNA modifications on cytosine”.
# Legend:
# Experiment in all cases: DAPPL (digital affinity profiling via proximity ligation, sequencing); 10 mM Tris-HCl pH 7.5, 50 mM NaCl, 1 mM DTT, 4% glycerol, room temperature, 30 min; GST-TFs on glutathione beads, 16-mer random dsDNA library, 0.1% formaldehyde crosslink after washing; high values mean tight binding
# HSF1 = HSF1 (Homo sapiens, UniProt Q00613 1-529); settings: protein: recombinant; tags: N-terminal GST; chain copies: 3; dsDNA, one strand shown
# Sequence of HSF1 (Q00613 whole entry, the tested form may be a part): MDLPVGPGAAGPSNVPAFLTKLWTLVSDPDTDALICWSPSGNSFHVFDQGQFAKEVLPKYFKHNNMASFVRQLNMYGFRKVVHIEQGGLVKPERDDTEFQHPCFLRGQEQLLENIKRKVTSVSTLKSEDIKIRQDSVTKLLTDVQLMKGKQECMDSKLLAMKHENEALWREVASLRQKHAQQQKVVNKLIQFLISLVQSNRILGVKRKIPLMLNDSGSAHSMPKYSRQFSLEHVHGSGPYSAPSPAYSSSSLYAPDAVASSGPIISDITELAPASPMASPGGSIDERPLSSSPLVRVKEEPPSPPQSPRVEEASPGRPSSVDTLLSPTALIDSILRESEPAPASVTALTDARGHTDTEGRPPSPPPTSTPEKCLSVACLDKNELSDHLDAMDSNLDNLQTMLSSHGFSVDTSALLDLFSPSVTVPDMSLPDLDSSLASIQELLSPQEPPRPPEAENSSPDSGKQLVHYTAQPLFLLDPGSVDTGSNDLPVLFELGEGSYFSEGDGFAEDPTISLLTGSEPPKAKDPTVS
# How it was run: (§1)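 Pools were built from human transcription factors expressed in yeast as GST fusions, captured on glutathione beads and DNA-barcoded, along with a tag-only sample. Incubation with 200 nmole of a 16-mer random double-stranded DNA library lasted 30 min at room temperature in Tris/NaCl/DTT/glycerol buffer, and was followed by washing, 0.1% formaldehyde crosslinking, proximity ligation, PCR amplification and Illumina NextSeq500 sequencing. Binding signal is the quotient of each hexamer's read frequency for a factor and its frequency for the tag-only sample.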
# ETV2 = target: T1, ETV2 (Homo sapiens, UniProt O00321 1-342); settings: protein: recombinant; tags: N-terminal GST; dsDNA, one strand shown
# T1 sequence: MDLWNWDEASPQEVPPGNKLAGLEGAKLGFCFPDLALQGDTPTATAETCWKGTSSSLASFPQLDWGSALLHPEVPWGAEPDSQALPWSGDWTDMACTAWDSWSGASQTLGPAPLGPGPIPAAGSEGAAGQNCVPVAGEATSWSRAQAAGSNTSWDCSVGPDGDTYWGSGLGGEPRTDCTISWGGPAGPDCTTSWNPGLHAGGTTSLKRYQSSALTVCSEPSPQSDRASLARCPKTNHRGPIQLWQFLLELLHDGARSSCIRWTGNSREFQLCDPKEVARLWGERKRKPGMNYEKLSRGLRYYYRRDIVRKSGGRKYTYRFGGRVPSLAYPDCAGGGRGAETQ
# How it was run: as §1
# CRX = CRX (Homo sapiens, UniProt O43186 1-299); settings: protein: recombinant; tags: N-terminal GST; dsDNA, one strand shown
# Sequence of CRX (O43186 whole entry): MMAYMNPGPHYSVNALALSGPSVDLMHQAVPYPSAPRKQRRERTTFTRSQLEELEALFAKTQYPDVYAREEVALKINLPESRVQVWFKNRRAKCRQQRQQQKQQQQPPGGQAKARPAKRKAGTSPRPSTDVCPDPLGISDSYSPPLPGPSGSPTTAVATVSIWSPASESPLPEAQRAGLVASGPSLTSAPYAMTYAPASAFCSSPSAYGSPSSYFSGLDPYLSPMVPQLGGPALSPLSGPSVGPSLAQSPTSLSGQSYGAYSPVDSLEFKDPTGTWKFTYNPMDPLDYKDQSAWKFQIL
# How it was run: as §1
# SPIB = SPIB (Homo sapiens, UniProt Q01892 1-262); settings: protein: recombinant; tags: N-terminal GST; dsDNA, one strand shown
# Sequence of SPIB (Q01892 whole entry): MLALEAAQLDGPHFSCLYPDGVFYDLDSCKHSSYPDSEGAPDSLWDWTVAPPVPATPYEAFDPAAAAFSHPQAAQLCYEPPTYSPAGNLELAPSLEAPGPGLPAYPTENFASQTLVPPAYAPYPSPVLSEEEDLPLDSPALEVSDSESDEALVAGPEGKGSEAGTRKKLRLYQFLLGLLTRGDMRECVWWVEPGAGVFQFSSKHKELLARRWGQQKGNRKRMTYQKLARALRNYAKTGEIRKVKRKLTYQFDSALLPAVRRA
# How it was run: as §1
# SPDEF = target: T2, SPDEF (Homo sapiens, UniProt O95238 1-335); settings: protein: recombinant; tags: N-terminal GST; dsDNA, one strand shown
# T2 sequence: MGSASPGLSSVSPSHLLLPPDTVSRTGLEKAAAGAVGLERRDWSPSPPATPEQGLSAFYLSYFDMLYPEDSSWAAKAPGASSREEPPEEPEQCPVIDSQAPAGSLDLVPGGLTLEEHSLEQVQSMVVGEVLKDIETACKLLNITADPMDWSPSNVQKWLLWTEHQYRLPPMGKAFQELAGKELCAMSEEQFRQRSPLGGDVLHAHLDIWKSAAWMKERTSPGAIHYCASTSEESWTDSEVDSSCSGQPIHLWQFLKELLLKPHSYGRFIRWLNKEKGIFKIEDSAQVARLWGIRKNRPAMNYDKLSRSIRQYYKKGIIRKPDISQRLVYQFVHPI
# How it was run: as §1
# ELK3 = target: T3, ELK3 (Homo sapiens, UniProt P41970 1-407); settings: protein: recombinant; tags: N-terminal GST; dsDNA, one strand shown
# T3 sequence: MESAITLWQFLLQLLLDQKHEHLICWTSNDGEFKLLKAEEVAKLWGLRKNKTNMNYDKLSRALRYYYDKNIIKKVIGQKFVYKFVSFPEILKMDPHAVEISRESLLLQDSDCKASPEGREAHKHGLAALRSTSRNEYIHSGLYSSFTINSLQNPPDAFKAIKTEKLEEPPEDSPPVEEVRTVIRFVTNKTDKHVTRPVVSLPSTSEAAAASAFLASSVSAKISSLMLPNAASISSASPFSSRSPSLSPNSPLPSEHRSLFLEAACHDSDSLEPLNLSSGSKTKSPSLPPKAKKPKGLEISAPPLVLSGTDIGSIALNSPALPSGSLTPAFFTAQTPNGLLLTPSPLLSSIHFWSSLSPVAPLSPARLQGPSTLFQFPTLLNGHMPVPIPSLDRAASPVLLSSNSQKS
# How it was run: as §1
# SPIC = target: T4, SPIC (Homo sapiens, UniProt Q8N5J4 1-248); settings: protein: recombinant; tags: N-terminal GST; dsDNA, one strand shown
# T4 sequence: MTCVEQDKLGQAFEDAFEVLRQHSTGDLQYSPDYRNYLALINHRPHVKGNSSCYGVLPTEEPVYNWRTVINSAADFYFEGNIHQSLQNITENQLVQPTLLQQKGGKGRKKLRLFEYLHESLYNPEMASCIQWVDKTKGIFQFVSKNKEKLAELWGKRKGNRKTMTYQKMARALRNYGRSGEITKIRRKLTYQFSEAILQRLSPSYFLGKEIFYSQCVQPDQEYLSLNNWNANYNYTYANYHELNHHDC
# How it was run: as §1
# ERF = target: T5, ERF (Homo sapiens, UniProt P50548 1-548); settings: protein: recombinant; tags: N-terminal GST; dsDNA, one strand shown
# T5 sequence: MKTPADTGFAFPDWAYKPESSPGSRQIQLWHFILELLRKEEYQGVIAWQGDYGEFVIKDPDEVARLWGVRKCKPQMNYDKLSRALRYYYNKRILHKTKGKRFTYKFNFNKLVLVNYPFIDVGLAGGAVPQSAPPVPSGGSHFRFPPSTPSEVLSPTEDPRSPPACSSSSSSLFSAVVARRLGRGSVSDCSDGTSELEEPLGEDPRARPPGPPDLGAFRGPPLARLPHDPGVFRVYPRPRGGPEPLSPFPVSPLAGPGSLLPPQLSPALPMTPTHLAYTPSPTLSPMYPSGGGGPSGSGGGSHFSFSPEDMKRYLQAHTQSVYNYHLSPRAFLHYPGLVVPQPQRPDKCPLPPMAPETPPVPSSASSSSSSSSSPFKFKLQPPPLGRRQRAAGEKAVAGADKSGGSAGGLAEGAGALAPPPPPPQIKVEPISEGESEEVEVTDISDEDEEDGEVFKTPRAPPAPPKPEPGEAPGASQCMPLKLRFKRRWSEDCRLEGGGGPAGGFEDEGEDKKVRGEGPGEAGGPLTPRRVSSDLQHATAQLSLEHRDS
# How it was run: as §1
# ETV7 = target: T6, ETV7 (Homo sapiens, UniProt Q9Y603 1-341); settings: protein: recombinant; tags: N-terminal GST; dsDNA, one strand shown
# T6 sequence: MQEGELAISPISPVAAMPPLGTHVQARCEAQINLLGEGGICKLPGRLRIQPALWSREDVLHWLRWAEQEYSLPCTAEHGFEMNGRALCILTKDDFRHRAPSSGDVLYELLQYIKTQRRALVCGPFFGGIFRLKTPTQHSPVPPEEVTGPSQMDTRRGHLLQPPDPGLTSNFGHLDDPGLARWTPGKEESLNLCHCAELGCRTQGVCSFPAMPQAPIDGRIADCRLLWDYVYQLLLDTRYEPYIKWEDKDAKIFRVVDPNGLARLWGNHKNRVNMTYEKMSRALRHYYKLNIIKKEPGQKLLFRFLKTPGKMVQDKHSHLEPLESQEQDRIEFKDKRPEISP
# How it was run: as §1
# ELF1 = ELF1 (Homo sapiens, UniProt P32519 1-619); settings: protein: recombinant; tags: N-terminal GST; dsDNA, one strand shown
# Sequence of ELF1 (P32519 whole entry): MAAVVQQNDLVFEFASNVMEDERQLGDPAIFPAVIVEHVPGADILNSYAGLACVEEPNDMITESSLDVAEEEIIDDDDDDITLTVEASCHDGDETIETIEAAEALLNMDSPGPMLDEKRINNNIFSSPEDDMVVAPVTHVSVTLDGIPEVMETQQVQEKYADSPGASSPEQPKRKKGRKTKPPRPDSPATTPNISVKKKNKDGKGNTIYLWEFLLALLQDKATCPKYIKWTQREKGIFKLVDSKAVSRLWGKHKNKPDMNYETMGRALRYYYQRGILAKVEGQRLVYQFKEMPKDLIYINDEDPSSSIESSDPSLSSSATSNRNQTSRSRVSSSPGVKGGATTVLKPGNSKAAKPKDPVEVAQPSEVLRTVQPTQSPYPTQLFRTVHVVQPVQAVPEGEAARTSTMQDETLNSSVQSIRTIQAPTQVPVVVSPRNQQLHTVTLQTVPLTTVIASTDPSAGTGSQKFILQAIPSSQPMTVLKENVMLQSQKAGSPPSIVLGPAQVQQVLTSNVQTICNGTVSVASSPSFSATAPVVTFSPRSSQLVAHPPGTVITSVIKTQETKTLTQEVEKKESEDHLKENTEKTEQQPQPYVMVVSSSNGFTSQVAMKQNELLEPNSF
# How it was run: as §1
# ETV1 = ETV1 (Homo sapiens, UniProt P50549 1-477); settings: protein: recombinant; tags: N-terminal GST; dsDNA, one strand shown
# Sequence of ETV1 (P50549 whole entry): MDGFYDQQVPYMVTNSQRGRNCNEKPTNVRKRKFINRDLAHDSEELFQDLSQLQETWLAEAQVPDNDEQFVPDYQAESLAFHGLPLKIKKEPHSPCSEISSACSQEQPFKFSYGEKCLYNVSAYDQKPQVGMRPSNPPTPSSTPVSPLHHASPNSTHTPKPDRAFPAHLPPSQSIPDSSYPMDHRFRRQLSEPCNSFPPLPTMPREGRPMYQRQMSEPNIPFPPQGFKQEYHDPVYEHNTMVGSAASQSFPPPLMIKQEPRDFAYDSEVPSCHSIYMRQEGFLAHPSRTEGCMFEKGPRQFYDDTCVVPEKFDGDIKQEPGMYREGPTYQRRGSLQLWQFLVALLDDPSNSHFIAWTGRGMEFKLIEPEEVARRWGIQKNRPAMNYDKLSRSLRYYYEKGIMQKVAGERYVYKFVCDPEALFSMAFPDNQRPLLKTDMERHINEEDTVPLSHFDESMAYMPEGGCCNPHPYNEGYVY
# How it was run: as §1
sequence,measurement,setting,value
AGATCA,binding signal,HSF1,"1.21 fold enrichment (6-mer frequency, TF over GST control)"
same,binding signal,ETV2,"1.03 fold enrichment (6-mer frequency, TF over GST control)"
same,binding signal,CRX,"1.31 fold enrichment (6-mer frequency, TF over GST control)"
TTCGTG,binding signal,SPIB,"1.04 fold enrichment (6-mer frequency, TF over GST control)"
same,binding signal,HSF1,"1.1 fold enrichment (6-mer frequency, TF over GST control)"
TTAGTC,binding signal,HSF1,"1.17 fold enrichment (6-mer frequency, TF over GST control)"
same,binding signal,CRX,"1.57 fold enrichment (6-mer frequency, TF over GST control)"
GGATTA,binding signal,HSF1,"3.05 fold enrichment (6-mer frequency, TF over GST control)"
same,binding signal,CRX,"5.42 fold enrichment (6-mer frequency, TF over GST control)"
same,binding signal,SPDEF,"1.02 fold enrichment (6-mer frequency, TF over GST control)"
TCAAGA,binding signal,HSF1,"1.12 fold enrichment (6-mer frequency, TF over GST control)"
same,binding signal,CRX,"1.03 fold enrichment (6-mer frequency, TF over GST control)"
GGGATT,binding signal,HSF1,"1.75 fold enrichment (6-mer frequency, TF over GST control)"
same,binding signal,CRX,"2.71 fold enrichment (6-mer frequency, TF over GST control)"
GATAAG,binding signal,ELK3,"1.02 fold enrichment (6-mer frequency, TF over GST control)"
same,binding signal,HSF1,"1.29 fold enrichment (6-mer frequency, TF over GST control)"
same,binding signal,CRX,"1.77 fold enrichment (6-mer frequency, TF over GST control)"
CTGTGG,binding signal,SPIC,"1.1 fold enrichment (6-mer frequency, TF over GST control)"
CCAAGA,binding signal,HSF1,"1.03 fold enrichment (6-mer frequency, TF over GST control)"
same,binding signal,ERF,"1.01 fold enrichment (6-mer frequency, TF over GST control)"
CAGAAA,binding signal,HSF1,"1.99 fold enrichment (6-mer frequency, TF over GST control)"
same,binding signal,CRX,"1.07 fold enrichment (6-mer frequency, TF over GST control)"
same,binding signal,ETV7,"1.02 fold enrichment (6-mer frequency, TF over GST control)"
CAAAGA,binding signal,ELF1,"1.01 fold enrichment (6-mer frequency, TF over GST control)"
same,binding signal,ELK3,"1.03 fold enrichment (6-mer frequency, TF over GST control)"
same,binding signal,HSF1,"1.1 fold enrichment (6-mer frequency, TF over GST control)"
same,binding signal,CRX,"1.05 fold enrichment (6-mer frequency, TF over GST control)"
same,binding signal,ETV1,"1.02 fold enrichment (6-mer frequency, TF over GST control)"
GAAGAT,binding signal,HSF1,"1.24 fold enrichment (6-mer frequency, TF over GST control)"
same,binding signal,CRX,"1.12 fold enrichment (6-mer frequency, TF over GST control)"
same,binding signal,ETV7,"1 fold enrichment (6-mer frequency, TF over GST control)"
AGCAGA,binding signal,SPIC,"1.04 fold enrichment (6-mer frequency, TF over GST control)"
